Screening results deposited in PubChem by National Center for Advancing Translational Sciences (NCATS).
Most compounds without a hit are left out; they make up all but 12% or so of the library.
Shiga toxin inh – A qHTS for Small Molecule Inhibitors of Shiga Toxin; Vero cells, Shiga toxin protein synthesis inhibition reporter; inhibition, % at 38.7 µM; 9.2% of 290,000 active; AID 2315, 2010; in the data active = inhibition mostly above about 28%, no sharp cut-off; inactive = mostly below about 43%; also: 0% is about no effect
CHX counter – Cycloheximide Counterscreen for Small Molecule Inhibitors of Shiga Toxin | cell reporter, cycloheximide protein synthesis inhibition counterscreen | max response, % | 12% of 300,000 active | AID 2314, 2010; in the data active = max response mostly above about 13%, no sharp cut-off; inactive = mostly below about 14%; also: read at 38.3 µM for the half of the compounds with a filed dose; 0% is about no effect
SARS PLP yeast – qHTS of Yeast-based Assay for SARS-CoV PLP; S. cerevisiae expressing SARS-CoV PLpro, growth rescue; Potency, µM (titrated, usually from 32.9 µM), inactives show top-dose activity, positive = growth rescue, usual class: activators; 0.19% of 330,000 active; also: potency is read from the fitted curve at half-maximal effect; 0% is about no effect; nearly all actives have a fitted effect of over 55% in size
NS1 function inh – qHTS Assay for Inhibitors of Influenza NS1 Protein Function; Potency, µM (highest dose often 46.1 µM), for inactives: top-dose activity, positive = more growth; 0.4% of 270,000 active; AID 2326, 2010; also: potency is read from the fitted curve at half-maximal effect; actives are rising curves; nearly all actives have a fitted effect of over 50% in size
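Recovery from NS1-induced slow growth read by OD600 in budding yeast switched to galactose assay medium (pH 6.0, -URA) at 1:100 dilution. Compound 23 nl per well; the matching strain lacking NS1 serves as control.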
* marks the source's active call; other numbers are inactive results; ? = inconclusive; · = not tested or not shown. Unless noted, calls follow the shape of the full dose curve.

SMILES	Shiga toxin inh	CHX counter	SARS PLP yeast	NS1 function inh
O=C(Nc1ccc2c(c1)C(=O)N(C1CCCCC1)C2=O)C1CCCO1 (centres undefined)	17	9.6*	-27%	-99%
O=C(NNC(=O)c1ccccc1Cl)c1ccncc1	-10	-2	-1%	23%
Cc1c(C(=O)NCCCN2CCOCC2)oc2ccc(S(=O)(=O)N3CCOCC3)cc12	-20	1	2%	·
CN(/N=C/c1cc([N+](=O)[O-])ccc1O)c1ccccc1	17	22*	13%	4%
CCC(=O)Nc1ccc2c(c1)OCCO2	15	26	3%	-5%
COc1cc(/C=C(\C#N)C(=O)NCC2CCCO2)cc(OC)c1OC (centres undefined)	-24	12	-1%	-5%
Nc1c(-c2ccccn2)cnn1-c1nc(-c2ccc(F)cc2)cs1	54	44*	-5%	·
O=C1CSC(c2ccc(F)c(F)c2)N1c1ccccc1F (centres undefined)	-8	-2	-1%	2%
N#C/C(=C\c1c[nH]c2ccccc12)C(=O)NCC1CCCO1 (centres undefined)	54*	31*	0%	-10%
CC1CC(C)CN(CC(=O)N2CCOCC2)C1 (centres undefined)	16	-2	0%	4%
CC(C)(CO)CNC(=O)CCc1nnc(-c2ccc(-c3ccccc3)cc2)o1	60*	25*	-1%	-5%
CCN(CC)C(=O)CSc1nnc(-c2ccccn2)n1Cc1ccccc1	-5	-2	0%	0%
O=C(/C=C/c1ccccc1Cl)NCc1ccco1	63*	43*	-14%	-82%
CCC1Nc2ccccc2-c2nnc(SC)nc2O1 (centres undefined)	-16	6	1%	2%
Cc1nc(NC(=S)NC(=O)c2ccco2)sc1C(=O)N(C)C	57	32*	3%	8%
Cc1ccc(-n2c(C)cc(/C=C3/C(=O)NC(=O)N(C)C3=O)c2C)cc1	15	-3	4%	15%
CCOC(=O)C1(Cc2ccccc2C)CCCN(Cc2cc(OC)c(O)c(OC)c2)C1 (centres undefined)	38*	13*	-1%	8%
CCSc1cc(C)nc2c(-c3ccccc3)cnn12	69*	52*	-1%	-8%
Cc1ccc(C(=O)Nc2ccc3cn[nH]c3c2)cc1S(=O)(=O)N1CCCCC1	76*	38*	-5%	-7%
CCOc1ccc2nc(COC(=O)c3ccncc3)c(C(=O)c3ccccc3)[n+]([O-])c2c1	52*	27*	0%	-4%
Cc1n[nH]c(=S)n1/N=C/c1cccc(OCc2ccccc2)c1	58*	15	0%	-1%
O=C(NC(=S)NCC1CCCO1)c1ccc(Cl)cc1Cl (centres undefined)	56*	16*	20%	20%
O=C(COC(=O)CNC(=O)c1cccs1)Nc1ccccc1C(F)(F)F	-8	7	-1%	·
COc1ccc(NC(=S)N2CCN(S(=O)(=O)c3ccccc3)CC2)cc1	-8	8	-2%	10%
CCCc1cc(C(=O)N/N=C/c2cccn2C)cs1	110*	62*	0%	-9%
SMILES	Shiga toxin inh	CHX counter	SARS PLP yeast	NS1 function inh
O=C(Cn1cnc2c(nnn2Cc2ccccc2)c1=O)NCC1CCCO1 (centres undefined)	-3	-2	-2%	-16%
O=C(Nc1nnc(-c2ccncc2)o1)c1ccc2ccccc2c1	-5	-2	·	-8%
N/C(=N\OC(=O)COc1ccccc1)c1ccc(Cl)cc1	14	-1	28%	-13%
Cc1ccccc1C(=O)N1CCC(C(=O)OCc2ccccn2)CC1	·	·	-2%	·
Cc1ccccc1C(=O)Nc1cccc(C(=O)N/N=C/c2ccc3c(c2)OCO3)c1	55*	20*	3%	9%
COc1ccccc1N1C(=O)c2ccc(C(=O)Nc3ccccc3O)cc2C1=O	19	11*	1%	-4%
O=C1OC(c2ccc(F)cc2)=C/C1=C\c1ccc(O)cc1	40	14*	-1%	7%
CC(=O)Nc1ccc(-c2csc(NCc3ccccc3)n2)cc1	62*	25*	-1%	8%
O=C(CC1CS(=O)(=O)CC1CC(=O)Nc1ccc2c(c1)OCCO2)Nc1ccc2c(c1)OCCO2 (centres undefined)	107*	51*	1%	3%
Cc1sc(NC(=O)c2ccco2)c(CN2CCCCC2)c1C	6	5	?	-3%
COc1ccc2oc(=N)c(C(=O)Nc3ccccc3)cc2c1	85*	39*	-2%	-11%
CCN1C(=O)[C@H]2[C@@H](c3ccc(-c4ccc5c(c4)OCO5)c(OC)c3)N[C@@](C)(C(=O)OC)[C@H]2C1=O	·	·	-8%	·
COc1cccc(N2CCN(C(=O)c3ccc(CSc4nc5ccncc5[nH]4)cc3)CC2)c1	-8	-2	0%	26%
COc1ccc(/C=C(/C(=O)c2cccs2)N2C=CC=CC2=C(C#N)C#N)cc1	47*	41*	-23%	4%
N=c1cc(C2(O)CCCCC2)n2c(nc3ccccc32)s1	89*	48*	-1%	-49%
CC(C)c1nc2cc(C(=O)N3CCN(c4cnccn4)CC3)ccc2o1	51	27*	-8%	4%
Cn1c(Sc2nc3ccccc3n2C)nc2ccccc21	17	-2	14%	-18%
COC(=O)c1ccc(CN2CCc3ccccc32)cc1	7	3	-6%	9%
Nc1nc(-c2ccc(Oc3ccccc3)cc2)c(CC(=O)O)s1	23	13	-9%	-7%
O=C(Nc1ccc2c(c1)OCCO2)c1ccc(Br)s1	40*	55*	-25%	-18%
CCOc1ccc(NC(=O)CN(C)C(=O)c2ccccc2CCc2ccccc2)cc1OCC	·	·	-2%	·
O=C1CCN(Cc2ccccc2)C=C1c1ccc(Br)cc1	·	·	28%	·
COc1ccccc1/C=C/CN1CCCC(CO)(Cc2cccc(Cl)c2)C1 (centres undefined)	47*	9	0%	-1%
O=C(OCC(=O)N1CCc2ccccc21)[C@@H]1CC(O)CN1S(=O)(=O)c1ccccc1[N+](=O)[O-] (some centres undefined)	·	·	1%	·
CCn1ncc(-c2cc(C(=O)O)no2)c1C	-25	-4	-1%	2%
SMILES	Shiga toxin inh	CHX counter	SARS PLP yeast	NS1 function inh
Cc1cccc(NC(=S)N2CCN(c3cc(C)ccc3C)CC2)c1	-20	2	-11%	10%
COC(=O)CCC(=O)Nc1ccc(N=Nc2ccccc2)cc1	64*	39*	0%	·
Cc1ccc(N(CC(=O)NCc2ccco2)C(=O)CCC(=O)Nc2ccccn2)c(C)c1	34*	17	0%	4%
Cc1ccc(C(=O)Nc2nc(C)c(C(=O)N(C)C)s2)o1	80*	37*	-9%	-14%
O=[N+]([O-])c1ccccc1/C=N\N1CCN(c2ccccc2)CC1	61*	36*	-2%	-1%
COc1cc(/C=N/Nc2nc(=O)[nH]nc2C)cc([N+](=O)[O-])c1O	57*	25*	-1%	4%
CCN(CC)/C(N)=N/c1nc(C)cc(C)n1	5	-3	0%	1%
COc1cc(C)nc(-c2csc(C)n2)n1	14	10	3%	-2%
CCOC(=O)C1CCN(C(=O)c2cc(COc3ccc(OC)c4ccccc34)on2)CC1	82*	43*	-13%	4%
COc1ccccc1OCC(=O)NCCSCc1ccccc1Cl	-44	13	-9%	-47%
